Measurements from PubChem BioAssay (NCATS).
Records with an inconclusive call do not appear. The source made the active and inactive calls. Unless noted, calls come from the whole dose curve.

Key:
[1] = molecular target: Alpha-galactosidase (Coffea arabica) (UniProt Q42656); assay: Counterscreen for Glucocerebrosidase Inhibitors: qHTS Assay for Coffee Bean alpha-Galactosidase at pH 4.5 (AID 957; active = well fitted curve in the direction sought with a large enough effect; an effect the other way counts as inactive or inconclusive; note: series mostly up to about 77 µM)
Chain of Alpha-galactosidase (Coffea arabica) (Q42656 whole entry, looked up): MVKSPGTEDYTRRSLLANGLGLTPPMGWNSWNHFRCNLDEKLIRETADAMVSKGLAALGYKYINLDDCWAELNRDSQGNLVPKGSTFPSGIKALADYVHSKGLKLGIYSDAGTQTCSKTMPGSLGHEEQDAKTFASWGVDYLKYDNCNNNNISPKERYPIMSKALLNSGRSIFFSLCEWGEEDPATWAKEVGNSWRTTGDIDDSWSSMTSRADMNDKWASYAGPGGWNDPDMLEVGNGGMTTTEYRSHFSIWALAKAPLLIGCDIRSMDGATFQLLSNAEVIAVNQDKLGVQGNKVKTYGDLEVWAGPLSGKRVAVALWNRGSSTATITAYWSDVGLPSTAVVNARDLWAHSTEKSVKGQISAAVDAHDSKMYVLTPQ
Procedure, shortened: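 Green coffee bean enzyme (2 nM final) was incubated with compounds (0.7 nM to 77 uM) and 4-methylumbelliferyl alpha-D-galactopyranoside (80 uM final) in 50 mM citric acid, 0.005% Tween-20, pH 4.5, 20 min at room temperature; AC50 from Hill fits.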

[2] = molecular target: Alpha-galactosidase (Coffea arabica) (UniProt Q42656); assay: Counterscreen for Glucocerebrosidase Inhibitors: qHTS Assay for Coffee Bean alpha-Galactosidase at pH 5.9 (AID 998; active = well fitted curve in the direction sought with a large enough effect; an effect the other way counts as inactive or inconclusive)
Procedure, shortened: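 Compounds were titrated from 0.7 nM to 77 uM against green coffee bean alpha-galactosidase (2 nM) using 80 uM fluorogenic 4-methylumbelliferyl substrate. After 20 min at room temperature, reactions were stopped at pH 10 and read by fluorescence.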

[3] = Validation screen for inhibitors of Lassa infection (AID 463096)
[4] = Inducers of the Endoplasmic Reticulum Stress Response (ERSR) in human glioma: Validation (AID 504836; active = well fitted curve in the direction sought with a large enough effect; an effect the other way counts as inactive or inconclusive)
Procedure, shortened: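 ERSR induction read as luciferase luminescence (Bright-Glo, 10 min at room temperature) in stably transfected human U87-MG glioma cells exposed to compounds for 16 h, using GRP78 as sensor.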

[5] = qHTS for Inhibitors of the Functional Ribonucleoprotein Complex (vRNP) of Lassa (LASV) Arenavirus: LASV Primary Screen - GLuc reporter signal (AID 1347082; calls by dose curve; tested in HEK293 reporter line; note: series mostly up to about 57 µM; nearly all actives have a fitted effect of over 60% in size)
[6] = qHTS for Inhibitors of the Functional Ribonucleoprotein Complex (vRNP) of Lassa (LASV) Arenavirus: Viability assay - alamar blue signal for LASV Primary Screen (AID 1347083; calls by dose curve; tested in HEK293 reporter line; note: series mostly up to about 57 µM; nearly all actives have a fitted effect of over 80% in size)
[7] = qHTS for Inhibitors of the Functional Ribonucleoprotein Complex (vRNP) of Lymphocytic Choriomeningitis Arenaviruses (LCMV): Viability assay - alamar blue signal for LCMV Primary Screen (AID 1347085; calls by dose curve; tested in HEK293 reporter line; note: series mostly up to about 57 µM; nearly all actives have a fitted effect of over 80% in size)
[8] = molecular target: Nucleoprotein (Lymphocytic choriomeningitis virus (strain Armstrong)) (UniProt P09992); assay: qHTS for Inhibitors of the Functional Ribonucleoprotein Complex (vRNP) of Lymphocytic Choriomeningitis Arenaviruses (LCMV): LCMV Primary Screen - GLuc reporter signal (AID 1347086); note: series mostly up to about 57 µM; nearly all actives have a fitted effect of over 70% in size
Chain of Nucleoprotein (Lymphocytic choriomeningitis virus (strain Armstrong)) (P09992 whole entry, looked up): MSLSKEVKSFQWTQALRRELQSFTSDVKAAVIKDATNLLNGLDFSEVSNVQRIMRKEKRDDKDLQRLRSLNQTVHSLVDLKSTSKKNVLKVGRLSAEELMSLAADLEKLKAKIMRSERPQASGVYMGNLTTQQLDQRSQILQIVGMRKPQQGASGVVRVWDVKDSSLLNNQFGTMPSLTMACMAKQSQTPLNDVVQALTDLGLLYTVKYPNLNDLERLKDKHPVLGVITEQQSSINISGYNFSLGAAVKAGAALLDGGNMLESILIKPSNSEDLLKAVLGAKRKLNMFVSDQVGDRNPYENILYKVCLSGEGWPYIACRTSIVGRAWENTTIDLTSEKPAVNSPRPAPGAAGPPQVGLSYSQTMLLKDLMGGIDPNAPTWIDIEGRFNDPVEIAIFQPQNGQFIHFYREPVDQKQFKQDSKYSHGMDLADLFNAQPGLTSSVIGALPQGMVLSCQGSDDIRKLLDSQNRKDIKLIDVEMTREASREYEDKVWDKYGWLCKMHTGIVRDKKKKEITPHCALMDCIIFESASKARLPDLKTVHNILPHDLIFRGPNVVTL

[9] = qHTS for inhibitors of Rabies Virus screened against the NCATS CANVASS Library (AID 1347402); note: series mostly up to about 46 µM

Measured: Potency

CC(=O)NCCc1c[nH]c2ccc(O)cc12
inactive: all assays above

O=C(O)Cc1c[nH]c2ccc(O)cc12
not listed: [2]
inactive: all other assays above
